An excerpt weighted towards active compounds, which were near 2.3% of everything screened.
MsrA inhibitor – inhibits bovine methionine sulfoxide reductase A; purified bovine MsrA, absorbance read-out; inhibition, % at 15.5 µM; 360,000 compounds, 0.75% hits; in the data active = inhibition above about 4.5%
ZTA counter – counter-screen for EBNA-1 inhibitors: inhibitors of Epstein-Barr virus ZTA; AID 2234; P03206; 320,000 compounds, 0.15% hits; inhibition, % at 11 µM; ZTA-DNA binding, fluorescence polarization; in the data active = inhibition above about 33%
Target sequence (P03206 whole entry, looked up): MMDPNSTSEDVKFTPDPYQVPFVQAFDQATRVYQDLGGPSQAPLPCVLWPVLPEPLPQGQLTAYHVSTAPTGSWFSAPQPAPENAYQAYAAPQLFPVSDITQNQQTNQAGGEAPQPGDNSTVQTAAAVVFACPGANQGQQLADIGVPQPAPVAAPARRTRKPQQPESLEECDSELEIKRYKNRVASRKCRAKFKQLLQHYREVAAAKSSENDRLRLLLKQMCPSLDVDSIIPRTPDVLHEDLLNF
PP5 inh – PP5 (human) phosphatase inhibition. P53041. purified PP5c, OMFP substrate fluorescence. inhibition, % at 6.7 µM. 320,000 compounds, 0.18% hits;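 active = inhibition above the campaign's mean inhibition across all tested compounds plus 3 SD, cut at about 9.5% in these data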
PP1 inh – PP1-alpha (human) inhibition in PP5 counter-screen | P62136 | 320,000 compounds, 0.9% hits | purified PP1alpha, OMFP fluorescence | inhibition, % at 6.7 µM;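 active = inhibition above the mean inhibition of all tested compounds plus 3 SD, computed separately for each screening campaign, cut at about 15% in these data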
Target sequence (P62136 whole entry, looked up): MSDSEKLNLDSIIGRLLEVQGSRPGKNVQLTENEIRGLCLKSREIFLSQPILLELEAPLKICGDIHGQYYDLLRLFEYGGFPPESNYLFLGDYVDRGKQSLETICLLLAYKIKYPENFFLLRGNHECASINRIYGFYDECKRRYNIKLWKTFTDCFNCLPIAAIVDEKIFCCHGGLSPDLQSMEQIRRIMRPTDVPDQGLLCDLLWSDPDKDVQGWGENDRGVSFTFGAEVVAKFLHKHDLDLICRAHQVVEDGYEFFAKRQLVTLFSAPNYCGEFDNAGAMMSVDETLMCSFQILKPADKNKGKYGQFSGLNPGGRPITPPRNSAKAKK
EBNA-1 inh – blocks EBNA-1 binding to DNA. 300,000 compounds, 0.34% hits. EBNA-1 DNA binding, fluorescence polarization. inhibition, % at 14.8 µM; in the data active = inhibition above about 28%
MsrA act – activators of bovine methionine sulfoxide reductase A | purified bovine MsrA, absorbance read-out | activation, % at 10.6 µM | 360,000 compounds, 0.3% hits | AID 602163; in the data active = activation above about 7.5%
EBNA-1 inh conf – EBNA-1 (EBV) inhibition, confirmation | inhibition, % at 14.8 µM | shares compounds with EBNA-1 inh | 830 compounds, 35% hits | AID 2292 | Recombinant EBNA-1 DBD, Cy5-DNA fluorescence polarization;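 active = mean inhibition across replicates above a set limit taken from the earlier primary screen, cut at about 28% in these data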
ZTA counter trip – blocks Epstein-Barr virus ZTA in triplicate, EBNA-1 counter-screen. AID 2328. 830 tested, under 10 active. inhibition, % at 11.1 µM. Zta-ZRE DNA binding, Cy5 fluorescence polarization. shares compounds with EBNA-1 inh;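 active = mean inhibition over triplicates above a set limit taken from the primary EBNA-1 screen, cut at about 37% in these data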;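 note: purified full length Zta protein with Cy5 labeled ZRE DNA probe; inhibitors lower polarization by freeing the labeled DNA probe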
Numbers stand for hits; - = inactive; . = no result given.

SMILES	MsrA inhibitor	ZTA counter	PP5 inh	PP1 inh	EBNA-1 inh	MsrA act	others
CC1CC(C)CN(S(=O)(=O)c2ccc(C(=O)NCc3ccc4c(c3)OCO4)cc2)C1 (stereo unspecified)	-	-	-	-	53	-	EBNA-1 inh conf=-;ZTA counter trip=-
COc1cnc(-c2ccccc2)nc1Oc1cccc(C)c1	-	-	-	-	-	-
Cc1ccc(S(=O)(=O)N2CCCCC2CCNC(=O)C(=O)NCC2CCCO2)cc1 (stereo unspecified)	-	-	-	17.1	-	-
CCc1ccc(N2CC(C(=O)Nc3ccc(S(=O)(=O)NCC4CCCO4)cc3)CC2=O)cc1 (stereo unspecified)	-	-	-	-	94	-	EBNA-1 inh conf=29;ZTA counter trip=-
COc1ccc(OC)c(S(=O)(=O)N2CCCC(C(=O)NCCN3CCOCC3)C2)c1 (stereo unspecified)	-	-	-	-	-	-
CCc1nnc(NC(=O)CSc2nc3cc4c(cc3cc2C)OCCO4)s1	-	-	-	-	102	-	EBNA-1 inh conf=98;ZTA counter trip=-
C[C@@H]1CN([C@@H](C)CO)C(=O)CCCn2cc(nn2)CO[C@H]1CN(C)C(=O)Nc1cccc2ccccc12	-	.	.	.	.	.
O=C(N/N=C/c1cccc(O)c1)c1cc(-c2ccc3c(c2)OCO3)n[nH]1	-	-	-	-	-	-
CN(C)S(=O)(=O)c1cccc(C(=O)Nc2ccccc2C(=O)NC2CC2)c1	-	.	.	.	.	-
Oc1ccccc1/C=N/Nc1nccnc1Cl	-	-	-	-	-	-
Cc1ccc(C(=O)NNC(=O)C2CCN(S(=O)(=O)c3ccc(Cl)cc3)CC2)cc1	-	-	-	-	-	-
O=C(CCl)N1N=C(c2ccco2)CC1c1ccco1 (stereo unspecified)	-	-	-	-	-	-
CC(=O)Nc1cnc(-c2ccc3c(c2)OCO3)cn1	-	.	.	.	.	-
COc1ccc(C)cc1NC(=O)NNC(=O)C1CCC(C(C)(C)C)CC1 (stereo unspecified)	-	-	-	-	-	-
Nn1c(SCC(=O)Nc2cc(S(=O)(=O)N3CCOCC3)ccc2Cl)nnc1-c1cccnc1	-	-	-	-	-	-
Cc1ccc(-c2nn(-c3cccc(F)c3)cc2CNCc2cccnc2)o1	-	-	-	-	-	-
O=C(Nc1nnc(-c2ccccc2Cl)o1)c1ccco1	-	-	-	-	-	-
Cc1ccc2c(c1)C(=O)C(=O)N2CCOc1ccccc1	-	-	-	-	-	-
O=C(CSc1nc2ccccc2s1)Nc1nccs1	-	-	-	-	65	-	EBNA-1 inh conf=-;ZTA counter trip=-
CC(Sc1ccccc1)C(=O)NCC(c1ccco1)N1CCCCC1 (stereo unspecified)	-	-	-	-	-	-
N#C/C(=N\Nc1cccc(C(F)(F)F)c1)C(=O)c1csc(-c2cccnc2)n1	-	-	-	-	50	-	EBNA-1 inh conf=-;ZTA counter trip=-
O=C(Nc1nc2cc3c(cc2s1)OCCO3)c1ccc(N2C(=O)CCC2=O)cc1	-	-	-	-	62	-	EBNA-1 inh conf=57;ZTA counter trip=-
COc1cc(C2C(C(=O)c3cc4ccccc4o3)=C(O)C(=O)N2c2cc(C)on2)cc(OC)c1OC (stereo unspecified)	-	-	-	17	-	-
CC(=O)C(/C=N/c1cc(-c2ccc(C)cc2)nn1-c1ccccc1)=C(\C)O	-	-	-	-	30	-	EBNA-1 inh conf=50;ZTA counter trip=-
CC(=O)c1ccc(N2CCN(C(=O)C(=O)c3c(C)[nH]c4ccccc34)CC2)cc1	4.6	-	-	-	-	-
SMILES	MsrA inhibitor	ZTA counter	PP5 inh	PP1 inh	EBNA-1 inh	MsrA act	others
Cc1ccc(NC(=O)CSc2nnc(-c3ccc(S(=O)(=O)N4CCCC4)cc3)o2)cc1C	-	-	-	-	108	-	EBNA-1 inh conf=56;ZTA counter trip=194
COc1ccc(C2CC(O)(C(C)(C)O)NO2)cc1 (stereo unspecified)	-	-	-	-	-	-
CN(C(=O)c1cccc(NC(=O)Cc2ccc(NC(=O)C3CCN(C(=O)CCc4ccccc4)CC3)cc2)c1)C1CCCC1	-	.	.	.	.	.
O=C(NCCc1c[nH]c2ccccc12)C(=O)Nc1ccccc1	-	-	-	-	35	-	EBNA-1 inh conf=-;ZTA counter trip=-
COc1ccc(CN2C(=O)C(CC(C)C)Nc3ncnc(N4CCCCC4)c32)cc1 (stereo unspecified)	-	-	-	16	-	-
O=C(CNc1ccc2c(c1)OCO2)N/N=C\c1cn(Cc2ccccc2)c2ccccc12	-	-	-	17	-	-
Cc1cccn2c(=O)nc(SCC(=O)N3CCCC3)nc12	-	-	-	-	-	-
CCOC(=O)C1=C(C(=O)OCC)C2N(Cc3ccc(C(F)(F)F)cc3)c3ccccc3[C@@]23C[C@@H](C(=O)OC)N(S(=O)(=O)c2ccc(OC)cc2)C3=N1 (stereo partly specified)	-	.	.	.	.	.
COc1ccc(Cn2c(O)c(C=Nc3ccccc3C(=O)O)c3ccccc3c2=O)cc1	-	-	-	-	-	-
CCOC(=O)COc1cccc2c(=O)n(CC(=O)N3CCc4ccccc43)ccc12	-	-	-	-	36	-	EBNA-1 inh conf=-;ZTA counter trip=-
CC(=O)N1CCN(c2ccc([N+](=O)[O-])cc2C#N)CC1	4.6	-	-	-	-	-
CC(C)c1ccc(S(=O)(=O)/N=C2\C=C(NS(=O)(=O)c3ccccc3)C(=O)c3ccccc32)cc1	-	-	-	-	-	-
COc1cccc(-c2noc(-c3ccc(Cl)nc3)n2)c1	-	-	-	-	-	-
Cc1cccc(-c2cc3c(N=O)c4ccccc4c-3n[nH]2)c1	-	-	-	-	29.7	-
COc1cccc(/C=N/NC(=O)C(=O)Nc2ccccc2OC(F)(F)C(F)F)c1	-	-	-	-	30	-	EBNA-1 inh conf=-;ZTA counter trip=-
O=C(NNC(=O)C1CCN(S(=O)(=O)c2ccc(Cl)cc2)CC1)c1ccc(S(=O)(=O)N2CCCCC2)cc1	-	-	-	-	31	-	EBNA-1 inh conf=-;ZTA counter trip=-
CCN(CC)c1ccc(C(=O)N/N=C(\C)c2ccc(O)cc2)cc1	-	-	-	-	-	-
CCCC(=O)N1CCN(c2ccc(NC(=O)c3sc4ccccc4c3Cl)cc2)CC1	-	-	-	16	-	-
COc1n[nH]c(C(=O)Nc2nc3ccccc3s2)c1[N+](=O)[O-]	-	-	-	-	34	-	EBNA-1 inh conf=-;ZTA counter trip=-
C[C@H]1COc2cccc(N3CCCC3)c2S(=O)(=O)N1	-	.	.	.	.	.
CCOC(=O)c1ccc(NC(=O)/C=C/c2cccs2)cc1	-	-	-	-	-	-
COc1ccc(/C=C/C(=O)Oc2cccc(/C=N/NC(=O)COc3c(C)cccc3C)c2)cc1	-	-	-	-	39	-	EBNA-1 inh conf=74;ZTA counter trip=-
O=C(Nc1ccc([N+](=O)[O-])cc1)c1ccc(S(=O)(=O)N2CCCC2)cc1	-	-	-	-	-	-
COc1ccccc1CN1C(=O)[C@@H]2C(CC(N)=O)NC3(C(=O)Nc4c3ccc(Cl)c4C)[C@@H]2C1=O (stereo partly specified)	-	-	-	-	28	-	EBNA-1 inh conf=49;ZTA counter trip=-

Bioassay records: PubChem, The Scripps Research Institute Molecular Screening Center
